The nature of assay [1]: NCI Yeast Anticancer Drug Screen. Data for the rad50 strain (AID 155).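 Note: 0% = growth of vehicle-only cultures of the same strain.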 Particulars: S. cerevisiae rad50 strain growth inhibition, stronger effect = higher value. In short, it runs like this: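 Relative growth inhibition (compound vs vehicle) was measured in yeast with a defined repair-gene alteration.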
Assay [2] can be described thus: NCI Yeast Anticancer Drug Screen. Data for the mec2-1 strain (AID 157). Conditions: S. cerevisiae mec2-1 strain, stronger effect = higher value. In short, it runs like this: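 Compounds were applied to mec2-1 yeast cells. Their growth was then compared with that of vehicle-treated cultures to give growth inhibition.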
A short description of assay [3]: NCI Yeast Anticancer Drug Screen. Data for the sgs1 mgt1 strain (AID 161).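 Note: 0% = growth of cultures given vehicle only.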 Particulars: S. cerevisiae sgs1 mgt1 strain, stronger effect = higher value. In short, it runs like this:
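Yeast cells carrying a defined DNA-repair defect were exposed to test compounds. Growth inhibition was measured relative to vehicle-treated controls.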

Assay [4] is described as follows: NCI Yeast Anticancer Drug Screen. Data for the cln2 rad14 strain (AID 165).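 Note: 0% = growth equal to vehicle treated cultures.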 Particulars: S. cerevisiae cln2 rad14 strain, stronger effect = higher value. In short, it runs like this: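 Strain: cln2 rad14 yeast, altered in cell cycle control and DNA damage repair. Read-out: growth inhibition vs vehicle.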
The nature of assay [5]: NCI Yeast Anticancer Drug Screen. Data for the bub3 strain (AID 167). Conditions: S. cerevisiae bub3 mutant strain, stronger effect = higher value. An outline of the steps: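 Screening used yeast with an engineered genetic alteration affecting cell cycle control. Compound-exposed cultures were compared with vehicle cultures, and reduced growth was taken as inhibition.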
A short description of assay [6]: NCI Yeast Anticancer Drug Screen. Data for the wt2 strain (AID 169).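 Note: 0% = growth of vehicle-treated yeast cultures.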 Particulars: S. cerevisiae wt2 strain growth inhibition, stronger effect = higher value. In short, it runs like this:
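Growth of compound-treated yeast is measured and expressed as inhibition relative to vehicle-only controls.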

Assay [7] can be described thus: NCI Yeast Anticancer Drug Screen. Data for the mlh1 rad18 strain (AID 175). Particulars: S. cerevisiae mlh1 rad18 strain growth inhibition, stronger effect = higher value. In short, it runs like this:
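A repair-deficient yeast strain is exposed to test compound, and growth is scored relative to vehicle-treated controls.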

Setting [8] is: at 5.0 µM (retest, dose inferred, filed as 0.5).
The mark [9] stands for this setting: at 50.0 µM (retest, dose inferred, filed as 5.0).

Where “and” joins values, the source holds several entries; their conditions need not be identical. Identical values can stand only once. The panel holds about 79,000 compounds, 15% with a hit somewhere; the sample as a whole holds those more often. Some compounds were tested as several samples or in several runs, with calls that do not always agree. Calls of active or inactive are those of the source. Cut-off read from the data, not from the text of the source: active = growth inhibition above about 70%; inactive = the rest.

The values that follow come from PubChem BioAssay (NCI).

Consider `O=Cc1cc([N+](=O)[O-])ccc1O.[Eu]`, for which the growth inhibition was 28% (inactive) in assay [1] (setting [8]); 51% (inactive) in assay [1] (setting [9]); 81.3% (active) in assay [1] (at 50.0 µM); 46% (inactive) in assay [2] (setting [8]); 69% (inactive) in assay [2] (setting [9]); 86.1% (active) in assay [2] (at 50.0 µM). Besides, the growth inhibition is -4% (inactive) in assay [3] (setting [8]); 95% (active) in assay [3] (setting [9]); 91.2% (active) in assay [3] (at 50.0 µM); 18% (inactive) in assay [4] (setting [8]); 97% (active) in assay [4] (setting [9]); 83.2% (active) in assay [4] (at 50.0 µM). The growth inhibition in assay [5] (setting [8]) is 49% (inactive); in assay [5] (setting [9]) it was 96% (active); in assay [5] (at 50.0 µM), 85.8% (active); in assay [6] (at 1.2 µM) it was 6% (inactive); in assay [6] (at 3.7 µM), 7% (inactive); in assay [6] (at 11.0 µM), 20% (inactive). The growth inhibition was 36% (inactive) in assay [6] (at 33.0 µM); 98% (active) in assay [6] (at 100.0 µM); 29% (inactive) in assay [7] (setting [8]); 64% (inactive) in assay [7] (setting [9]); 86.2% (active) in assay [7] (at 50.0 µM).

Consider `Nc1nc(-c2ccccn2)cc2ccccc12`, for which the growth inhibition in assay [1] (setting [8]) is 5% (inactive); in assay [1] (setting [9]), 63% (inactive); in assay [1] (at 50.0 µM), -2.25% (inactive); in assay [2] (setting [8]), 25% (inactive); in assay [2] (setting [9]) it was 76% (active); in assay [2] (at 50.0 µM) it was -11.2% (inactive). In addition, the growth inhibition in assay [3] (setting [8]) was 22% (inactive); in assay [3] (setting [9]), 77% (active); in assay [3] (at 50.0 µM), 4.35% (inactive); in assay [4] (setting [8]), 21% (inactive); in assay [4] (setting [9]), 62% (inactive); in assay [4] (at 50.0 µM), 4.4% (inactive). Also, the growth inhibition was 1% (inactive) in assay [5] (setting [8]), 61% (inactive) in assay [5] (setting [9]) and 7.35% (inactive) in assay [5] (at 50.0 µM).

Turning to `Clc1ccc2c(c1)[nH]c1c2nc2ccccn21`, the growth inhibition in assay [1] (setting [8]) was 21% (inactive); in assay [1] (setting [9]), 95% (active); in assay [1] (at 50.0 µM), 62.9% (inactive) and 83.2% (active); in assay [2] (setting [8]), 19% (inactive); in assay [2] (setting [9]) it was 98% (active); in assay [2] (at 50.0 µM), -11.3% (inactive) and 67.4% (inactive). Besides, the growth inhibition in assay [3] (setting [8]) was 50% (inactive); in assay [3] (setting [9]), 95% (active); in assay [3] (at 50.0 µM), 19.4% (inactive) and 85.7% (active); in assay [4] (setting [8]) it was 47% (inactive); in assay [4] (setting [9]) it was 95% (active); in assay [4] (at 50.0 µM) it was 25.2% (inactive) and 77.5% (active). In addition, the growth inhibition in assay [5] (setting [8]) is 36% (inactive); in assay [5] (setting [9]), 97% (active); in assay [5] (at 50.0 µM), 15.2% (inactive) and 79.2% (active).

In the case of `COc1cc(NCCCCCCC2CCCCN2)c2ncccc2c1` (stereo not given), the growth inhibition in assay [1] (setting [8]) was 0% (inactive) and 4% (inactive); in assay [1] (setting [9]) it was 81% (active) and 71% (active); in assay [1] (at 50.0 µM) it was 50.5% (inactive) and 85.7% (active); in assay [2] (setting [8]), -1% (inactive); in assay [2] (setting [9]), 47% (inactive) and 23% (inactive); in assay [2] (at 50.0 µM), 49.2% (inactive) and 45.4% (inactive). In addition, the growth inhibition is -7% (inactive) and 0% (inactive) in assay [3] (setting [8]); 71% (active) and 81% (active) in assay [3] (setting [9]); 40.6% (inactive) and 88% (active) in assay [3] (at 50.0 µM); 5% (inactive) and 3% (inactive) in assay [4] (setting [8]); 27% (inactive) and 61% (inactive) in assay [4] (setting [9]); 14.1% (inactive) and 11.3% (inactive) in assay [4] (at 50.0 µM). Also, the growth inhibition was 1% (inactive) and 4% (inactive) in assay [5] (setting [8]); 54% (inactive) and 37% (inactive) in assay [5] (setting [9]); 53.4% (inactive) and 71.5% (active) in assay [5] (at 50.0 µM).

In the case of `CCN1CCC(O)(c2ccc(Oc3ccccc3)cc2)C(C(=O)c2ccc(Oc3ccccc3)cc2)C1` (stereo not given), the growth inhibition is 25% (inactive) in assay [1] (setting [8]); 19% (inactive) in assay [1] (setting [9]); 32.9% (inactive) in assay [1] (at 50.0 µM); -10% (inactive) in assay [2] (setting [8]); -8% (inactive) in assay [2] (setting [9]); 22.5% (inactive) in assay [2] (at 50.0 µM). The growth inhibition in assay [3] (setting [8]) was 23% (inactive); in assay [3] (setting [9]) it was 28% (inactive); in assay [3] (at 50.0 µM), -21.9% (inactive); in assay [4] (setting [8]), 18% (inactive); in assay [4] (setting [9]), 35% (inactive); in assay [4] (at 50.0 µM), 0.95% (inactive). The growth inhibition in assay [5] (setting [8]) was 14% (inactive); in assay [5] (setting [9]), 38% (inactive); in assay [5] (at 50.0 µM), -23.9% (inactive); in assay [7] (setting [8]), 18% (inactive); in assay [7] (setting [9]), 40% (inactive).

`COC(=O)C(CC(C)=O)CS(=O)(=O)CC(=O)C(=O)Nc1cccc([N+](=O)[O-])c1` (stereo not given): the growth inhibition in assay [1] (setting [8]) was 4% (inactive); in assay [1] (setting [9]), 98% (active); in assay [1] (at 50.0 µM), 99.5% (active); in assay [2] (setting [8]) it was 3% (inactive); in assay [2] (setting [9]) it was 99% (active); in assay [2] (at 50.0 µM), 99.5% (active). In addition, the growth inhibition was 7% (inactive) in assay [3] (setting [8]); 99% (active) in assay [3] (setting [9]); 99.2% (active) in assay [3] (at 50.0 µM); 3% (inactive) in assay [4] (setting [8]); 98% (active) in assay [4] (setting [9]); 98.2% (active) in assay [4] (at 50.0 µM). Besides, the growth inhibition in assay [5] (setting [8]) was 5% (inactive); in assay [5] (setting [9]), 98% (active); in assay [5] (at 50.0 µM), 99.2% (active).

In the case of `CC[C@](O)(CC(=O)O[C@H]1C(=O)O[C@@H]2C[C@H]3C(C)=CC(=O)[C@@H](O)[C@]3(C)[C@H]3[C@@]4(O)OC[C@]32[C@@H]1[C@@H](C)[C@H]4O)C(C)C`, the growth inhibition in assay [1] (setting [8]) was 44% (inactive); in assay [1] (setting [9]), 97% (active); in assay [1] (at 50.0 µM), 88.9% (active); in assay [2] (setting [8]), 35% (inactive); in assay [2] (setting [9]), 98% (active); in assay [2] (at 50.0 µM) it was 91.7% (active). Moreover, the growth inhibition was 57% (inactive) in assay [3] (setting [8]); 98% (active) in assay [3] (setting [9]); 88.9% (active) in assay [3] (at 50.0 µM); 58% (inactive) in assay [4] (setting [8]); 98% (active) in assay [4] (setting [9]); 92.1% (active) in assay [4] (at 50.0 µM). The growth inhibition is 51% (inactive) in assay [5] (setting [8]); 98% (active) in assay [5] (setting [9]); 90.3% (active) in assay [5] (at 50.0 µM); 50% (inactive) in assay [7] (setting [8]); 97% (active) in assay [7] (setting [9]).

Turning to `CSc1ncnc2c1ncn2C1OC(CO)C(O)C1O` (stereo not given), the growth inhibition was 2% (inactive) in assay [1] (setting [8]); 9% (inactive) in assay [1] (setting [9]); 8.95% (inactive) and 3.25% (inactive) in assay [1] (at 50.0 µM); -10% (inactive) in assay [2] (setting [8]); -1% (inactive) in assay [2] (setting [9]); 14.7% (inactive) and 17.6% (inactive) in assay [2] (at 50.0 µM). Also, the growth inhibition in assay [3] (setting [8]) was -5% (inactive); in assay [3] (setting [9]) it was 1% (inactive); in assay [3] (at 50.0 µM), 3.1% (inactive) and -2.35% (inactive); in assay [4] (setting [8]) it was -1% (inactive); in assay [4] (setting [9]) it was -3% (inactive); in assay [4] (at 50.0 µM) it was 38.9% (inactive) and -38.6% (inactive). For the same molecule, the growth inhibition in assay [5] (setting [8]) is -3% (inactive); in assay [5] (setting [9]), -7% (inactive); in assay [5] (at 50.0 µM), 0.05% (inactive) and 13.2% (inactive).

`Nc1ccccc1Oc1ccc(Cl)cc1Cl`: the growth inhibition in assay [1] (setting [8]) is 27% (inactive); in assay [1] (setting [9]) it was 48% (inactive); in assay [1] (at 50.0 µM) it was 92% (active); in assay [2] (setting [8]) it was 37% (inactive); in assay [2] (setting [9]), 61% (inactive); in assay [2] (at 50.0 µM) it was 92.7% (active). The growth inhibition was -21% (inactive) in assay [3] (setting [8]); 98% (active) in assay [3] (setting [9]); 93% (active) in assay [3] (at 50.0 µM); 22% (inactive) in assay [4] (setting [8]); 98% (active) in assay [4] (setting [9]); 92.3% (active) in assay [4] (at 50.0 µM). The growth inhibition in assay [5] (setting [8]) is -18% (inactive); in assay [5] (setting [9]), 95% (active); in assay [5] (at 50.0 µM), 92.3% (active); in assay [6] (at 1.2 µM) it was -3% (inactive); in assay [6] (at 3.7 µM), -16% (inactive); in assay [6] (at 11.0 µM) it was -8% (inactive). In addition, the growth inhibition in assay [6] (at 33.0 µM) was 95% (active); in assay [6] (at 100.0 µM), 99% (active); in assay [7] (setting [8]), 15% (inactive); in assay [7] (setting [9]) it was 59% (inactive); in assay [7] (at 50.0 µM), 92% (active).
